The values below come from the supplement of paper PMC9925115.

Where a name gives a salt, the structure may show the parent alone. ± gives the uncertainty stated by the source.

This experiment concerns FLX1. Put plainly: cell viability z-score within plate (CellTiter-Glo), mean of 3 biological replicates; higher = higher viability relative to plate (less growth inhibition). Conditions: 2 µM; time (hr): 120. As for the experimental part: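 FLX1 fibrolamellar carcinoma cells (DNAJB1-PRKACA fusion), 600 cells/well in 384-well plates, treated with a Selleck kinase inhibitor library (L1200) at 2 uM for 5 days (120 hr); viability by CellTiter-Glo. A z-score was computed within each plate and averaged over three biological replicates.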
On the technique in general: In ATP-based viability assays light output follows the ATP content of the culture.
Regarding `CCc1cc(Nc2nccc(-c3c(-c4ccc(OC)c(C(=O)Nc5c(F)cccc5F)c4)nc4ccccn34)n2)c(OC)cc1N1CCC(N2CCN(S(C)(=O)=O)CC2)CC1`, the “cell viability z-score within plate” value is 0.744 ± 0.54.

On to `OCCn1cc(-c2cnc3nnn(Cc4ccc5ncccc5c4)c3n2)cn1`, for which the “cell viability z-score within plate” value is 0.158 ± 1.6. The result for `Cn1ncc(Cl)c1-c1cc(C(=O)N[C@H](CN)Cc2ccc(F)c(F)c2)oc1Cl` reads -0.657 ± 0.15.

As for `CN1CC[C@H](c2c(O)cc(O)c3c(=O)cc(-c4ccccc4Cl)oc23)[C@H](O)C1` [Flavopiridol HCl], the “cell viability z-score within plate” value is 0.894 ± 0.42.

On to `CCCCCCCCc1ccc(CCC(N)(CO)CO)cc1` [Fingolimod (FTY720) HCl], for which the “cell viability z-score within plate” value was found to be 0.096 ± 0.62. The same measure for `Cn1cc(-c2ccc3nnc(C(F)(F)c4ccc5ncccc5c4)n3n2)cn1`: -0.299 ± 0.51; for `Cn1c(=O)c(F)c(Nc2ccc(I)cc2F)c2c(=O)n(C[C@@H](O)CO)cnc21`: 1.04 ± 0.62. Turning to `COc1cc2ncnc(Nc3ccc(O)c(Br)c3)c2cc1OC`, the “cell viability z-score within plate” value was found to be 0.753 ± 0.38.

Consider `CCOc1cc(N2CCC(O)CC2)ccc1Nc1ncc2c(n1)N(C)c1ccccc1C(=O)N2C`, for which the “cell viability z-score within plate” value stood at 0.413 ± 1.6. As for `Cc1ccc(NC(=O)c2ccc(CN3CCN(C)CC3)cc2)cc1Nc1nc(-c2cccnc2)cs1` [Masitinib (AB1010)], the “cell viability z-score within plate” value is -1.52 ± 1.2. Turning to `CNc1nc(-c2ccc3c(N)n[nH]c3c2)cc(N2C[C@@H](C(=O)NC3CCCCC3)CC[C@H]2C)n1`, the “cell viability z-score within plate” value turned out to be 0.0251 ± 0.54.

In the case of `COc1ccc(-c2ccc3c(N4CCOC[C@@H]4C)nc(N4CCOC[C@@H]4C)nc3n2)cc1CO`, the “cell viability z-score within plate” value came to 0.926 ± 0.45. Regarding `O=C(Nc1cccc(Nc2ncc(Br)c(NCCc3cnc[nH]3)n2)c1)N1CCCC1`, the “cell viability z-score within plate” value amounted to 0.384 ± 0.1. The result for `C[C@]1(O)C[C@@H](c2nc(-c3ccc4ccc(-c5ccccc5)nc4c3)c3c(N)nccn32)C1` [Linsitinib (OSI-906)] reads 0.624 ± 0.4. The result for `COc1cc(CCc2cc(NC(=O)c3ccc(N4CC(C)NC(C)C4)cc3)n[nH]2)cc(OC)c1` (stereo not given) reads 1.18 ± 0.41; that for `COc1ccc(S(=O)(=O)N(C(C)=O)c2ccccc2/C=C/c2cc[n+]([O-])cc2)cc1`, 0.21 ± 0.36.

On to `COc1cc2nccc(Oc3ccc(NC(=O)NC4CC4)c(Cl)c3)c2cc1C(N)=O` [Lenvatinib (E7080)], for which the “cell viability z-score within plate” value was -0.399 ± 0.11. `Cc1ccccc1CN1C2=NCCN2C(=O)C2=C1CCN(Cc1ccccc1)C2` [TIC10 Analogue]: the “cell viability z-score within plate” value came out at 0.481 ± 0.4.

In the case of `COCC(=O)NC/C=C/c1ccc2ncnc(Nc3ccc(Oc4ccc(C)nc4)c(C)c3)c2c1`, the “cell viability z-score within plate” value was -0.356 ± 0.16. For the molecule `COc1cc2ncnc(Nc3cccc(Cl)c3)c2cc1OC` [AG-1478 (Tyrphostin AG-1478)], the “cell viability z-score within plate” value is -0.29 ± 0.52.

`N#CC[C@H](C1CCCC1)n1cc(-c2ncnc3[nH]ccc23)cn1`: the “cell viability z-score within plate” value stood at 0.242 ± 0.22. The result for `CN1CCN(CCOc2cc(OC3CCOCC3)c3c(Nc4c(Cl)ccc5c4OCO5)ncnc3c2)CC1` [Saracatinib (AZD0530)] reads 0.194 ± 0.28; that for `COc1cc(Nc2ncc3c(n2)-c2ccc(Cl)cc2C(c2c(F)cccc2OC)=NC3)ccc1C(=O)O` [Alisertib (MLN8237)], 0.451 ± 0.63; that for `O=S(=O)(c1cccc2cnccc12)N1CCCNCC1` [Fasudil (HA-1077) HCl], 0.511 ± 0.42.

On to `CO[C@@H](C(=O)N1Cc2[nH]nc(NC(=O)c3ccc(N4CCN(C)CC4)cc3)c2C1)c1ccccc1`, for which the “cell viability z-score within plate” value was found to be 0.348 ± 0.073. The same measure for `Cc1cc(C(=O)NOCCO)c(Nc2ccc(I)cc2F)n(C)c1=O`: 0.132 ± 0.35; for `COCCOc1ccc2c(c1)ncn2-c1ccc2cccc(N3CCC(N)CC3)c2n1`: 0.546 ± 0.4. As for `Nc1nc(N)c(N=O)c(OCC2CCCCC2)n1`, the “cell viability z-score within plate” value came out at 0.662 ± 0.19. The result for `CNC(=O)c1ccccc1Nc1nc(Nc2ccc(N3CCOCC3)cc2OC)ncc1Cl` reads 1.3 ± 1.2; that for `COc1ccc(F)c(F)c1C(=O)c1cnc(NC2CCN(S(C)(=O)=O)CC2)nc1N`, 0.272 ± 0.44.

With `COc1ccc(COc2cc3oc(=O)c4cc(C(C)O)ccc4c3cc2OC)cc1` (stereo not given) [Palomid 529 (P529)], the “cell viability z-score within plate” value was determined as 0.0682 ± 0.42. For `COc1cc2ncnc(Oc3ccc(CC(=O)Nc4cnn(C(C)C)c4)cc3)c2cc1OC`, the “cell viability z-score within plate” value is -0.525 ± 0.26. The same measure for `CCN1/C(=C/C(C)=O)Sc2ccc(OC)cc21`: -1.85 ± 0.92; for `CN1CCN(S(=O)(=O)c2ccc(-c3cnc(N)c(C(=O)Nc4cccnc4)n3)cc2)CC1`: 0.448 ± 0.3. On to `S=C(NCc1ccc2c(c1)OCO2)N1CCN(c2ncnc3c2oc2ccccc23)CC1` [Amuvatinib (MP-470)], for which the “cell viability z-score within plate” value is -0.826 ± 0.77. The same measure for `C[C@@H](Oc1cc(-n2cnc3ccc(CN4CCN(C)CC4)cc32)sc1C(N)=O)c1ccccc1C(F)(F)F`: 0.737 ± 0.18. The same measure for `CC(C)NC[C@@H](C(=O)N1CCN(c2ncnc3c2[C@H](C)C[C@H]3O)CC1)c1ccc(Cl)cc1` [Ipatasertib (GDC-0068)]: 1.05 ± 0.14. With `Cc1cc(C)c(/C=C2\C(=O)Nc3ccccc32)[nH]1` [Semaxanib (SU5416)], the “cell viability z-score within plate” value is -1.17 ± 0.77. The same measure for `Nc1cc(C(F)(F)F)c(-c2cc(N3CCOCC3)nc(N3CCOCC3)n2)cn1` [Buparlisib (BKM120, NVP-BKM120)]: -0.0175 ± 0.38. Turning to `CN1CCN(c2cccc(Nc3nc4c(-c5ccc(S(C)(=O)=O)cc5)cccn4n3)c2)CC1`, the “cell viability z-score within plate” value stood at 1.01 ± 0.27.
